# IL-1B inflam inh: inhibitors of inflammasome signaling (IL-1 beta secretion) | THP-1 LPS/ATP IL-1B secretion, AlphaLISA, 16 h; active compounds read low | activity change, % at 57.5 µM | 4.7% of 360,000 active | AID 743279; in the data active = activity change below about -50%; inconclusive = mostly about -30% to -49%
#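 Secreted IL-1B measured by AlphaLISA bead assay after 16 h compound exposure of THP-1 cells; compounds (final up to 57.5 uM) added 1 h before LPS (250 ng/mL) and ATP (1.25 mM) stimulation; lower signal means less secretion.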
# TGFb inhibitor: TGF-b pathway inhibition; HepG2 CAGA-GFP TGF-b/SMAD3 reporter, GFP fluorescence, 18 h; TGF-beta stimulated, 500 pg/mL final; Potency, µM (top dose mostly 46.1 µM), hits mostly inhibitors; 1.2% of 410,000 active; AID 588855; note: nearly all actives have a fitted effect of over 65% in size
#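 TGF-beta reporter screen: HEPG2 CAGA-GFP, 1% FBS, 500 pg/mL TGF-beta final, 18 h; per-cell GFP summed per well; curves fitted and categorized by class.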
# DT40 TDP1 no CPT: qHTS for Inhibitors of human tyrosyl-DNA phosphodiesterase 1 (TDP1): qHTS in cells in absence of CPT. DT40 Tdp1-/- hTDP1 cells, no CPT, ATP luminescence, 48 h. Potency, µM (doses to about 46.2 µM), usual class: inhibitors. 15% of 420,000 active. AID 686978, 2013; note: nearly all actives have a fitted effect of over 55% in size
#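 Luminescent ATP content (CellTiter-Glo) served as the growth readout. Knockout chicken DT40 cells expressing human TDP1 were exposed to compounds without camptothecin for a minimum 48 hr at 37 °C.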
# HepG2 tox: kills HepG2 cells in TGF-b inhibitor counter-screen | Potency, µM (highest dose often 46.1 µM), actives largely listed as cytotoxic | 0.76% of 410,000 active | AID 588856 | HepG2 CAGA-GFP viability, ATP luminescence, 18 h
#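 HepG2 CAGA-GFP cells (1000/well, DMEM with 1% FBS) received compound, then TGF-beta at 500 pg/mL final, and were incubated 18 hours at 37 degrees C. Viability was read by CellTiter-Glo luminescence. Media-only wells were set as complete cell-killing and DMSO as no toxicity.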
# DT40 TDP1 CPT: growth inhibition of DT40 Tdp1-/-;hTDP1 cells with camptothecin (screen for TDP1 inhibitors); 12% of 420,000 active; chicken DT40 Tdp1-/-;hTDP1 cells + 20 nM CPT, ATP luminescence, 48 h; Potency, µM (top dose mostly 46.2 µM), most hits filed as inhibitors; note: nearly all actives have a fitted effect of over 55% in size
#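 Chicken DT40 Tdp1-/- cells stably complemented with human TDP1 were seeded at 400 cells/well in medium containing 20 nM camptothecin, exposed to pin-transferred compounds, and grown at 37 °C for at least 48 hr. Viability was read as ATP luminescence.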
# S-ASM inh: inhibitors of human secretory acid sphingomyelinase. P17405. placental ASM, HMU-PC fluorogenic substrate, 60 min. Potency, µM (series often up to 57.5 µM), most hits filed as inhibitors. 0.006% of 340,000 active. AID 504937
# Target sequence (P17405 47-631 limits assumed): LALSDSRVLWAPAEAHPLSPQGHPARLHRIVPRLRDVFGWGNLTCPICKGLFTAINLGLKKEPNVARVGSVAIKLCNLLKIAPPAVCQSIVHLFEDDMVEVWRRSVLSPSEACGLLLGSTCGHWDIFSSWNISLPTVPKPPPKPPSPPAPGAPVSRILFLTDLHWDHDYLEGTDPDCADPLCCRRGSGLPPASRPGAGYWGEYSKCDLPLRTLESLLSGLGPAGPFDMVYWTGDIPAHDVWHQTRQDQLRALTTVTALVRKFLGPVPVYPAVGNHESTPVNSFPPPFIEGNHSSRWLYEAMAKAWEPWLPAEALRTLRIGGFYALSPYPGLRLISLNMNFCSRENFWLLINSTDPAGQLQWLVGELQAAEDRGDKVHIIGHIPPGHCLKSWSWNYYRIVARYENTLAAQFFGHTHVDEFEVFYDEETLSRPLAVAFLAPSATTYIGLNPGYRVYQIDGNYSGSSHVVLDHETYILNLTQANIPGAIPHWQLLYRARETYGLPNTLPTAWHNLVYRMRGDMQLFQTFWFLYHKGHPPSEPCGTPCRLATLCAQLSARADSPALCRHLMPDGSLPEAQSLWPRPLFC
#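 Fluorescence read-out (Ex 386 nm, Em 447 nm) after stopping the reaction at pH 10. Enzyme: ASM from human placenta; substrate HMU-PC0, 9 uM final; 60 min, 37 °C. Compound preincubation 10 min, ambient temperature.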
# Numbers stand for hits; – = inactive; ? = inconclusive; · = not tested or not shown; ! = not active in a repeat; [ ] = dose if it differs, or a comment. Rows were chosen to be rich in hits. Some 19% of all compounds tested hit in one or more screens of this group. Unless noted, calls come from the whole dose curve; as a rule, active = well fitted curve in the direction sought with a large enough effect; inconclusive = small, poorly fitted or top-dose-only effect, or another doubt; inactive = no such curve, though single readings can be large; an effect the other way counts as inactive or inconclusive.
SMILES,IL-1B inflam inh,TGFb inhibitor,DT40 TDP1 no CPT,HepG2 tox,DT40 TDP1 CPT,S-ASM inh
Cc1cccc(N2CCN(c3nc4ccc(Cl)cc4n4cnnc34)CC2)c1C,–,?,?,–,21µM,–
CC(Oc1ccccc1)C(=O)NNC(=O)c1ccccn1 (stereo unspecified),–,?,7.3µM,–,10µM,–
Cc1ccc(C)c(-n2sc3ccc(F)cc3c2=O)c1,-106,10µM,3.7µM,–,3.3µM,–
Cc1ccc(C(=O)NCCc2cccc(Cl)c2)cc1[N+](=O)[O-],-56.5,–,20.6µM,–,20.6µM,–
O=C(Nc1ccccc1C(=O)Nc1nnc(C(F)(F)F)s1)c1ccccc1,·,?,4.1µM,–,2.9µM,–
S=C1N(c2ccccc2)CN(C2CCCCC2)CN1c1ccccc1,–,–,?,–,?,–
Cc1ccc(N(Cc2cccs2)C(=O)C(C)Oc2ccc(Cl)c(C)c2)cc1 (stereo unspecified),·,?,9.2µM,–,12µM,·
COC(=O)C1=CN(Cc2ccccc2)C=C(C(=O)OC)C1c1ccc(OC)c(OC)c1,–,–,?,–,?,–
CCOC(=O)c1ccc(CSc2nncn2N)o1,–,–,–,–,–,–
CCCSc1ncc(Cl)c(C(=O)Nc2ccc(S(=O)(=O)N3CC(C)OC(C)C3)cc2)n1 (stereo unspecified),–,?,16µM,–,?,–
COc1ccc(NC(=O)c2ccc(N3C(=O)C4CC=C(C)CC4C3=O)cc2)c(OC)c1 (stereo unspecified),–,–,–,–,–,–
CCC(=O)NC(=S)Nc1ccc(NC(=O)c2ccc(C)c([N+](=O)[O-])c2)cc1,–,–,8.2µM,–,?,–
CNC(=O)C1CCN(S(=O)(=O)c2c(C)noc2/C=C/c2cccc(OC)c2)CC1,–,–,–,–,–,–
COc1ccc(Nc2nc3ccccc3nc2NS(=O)(=O)c2ccc(Cl)cc2)cc1OC,·,?,?,–,9.2µM,·
CCOCCCNS(=O)(=O)c1ccc(NC(=O)CN2C(=O)c3ccccc3C2=O)cc1,–,–,–,–,–,–
CCOC(=O)Cc1nc2ccccc2[nH]1,–,?,–,–,–,–
CC(Nc1nc(-c2ccc(F)cc2)cs1)c1nc2cc(Cl)c(Cl)cc2n1CCCO (stereo unspecified),–,?,?,–,?,–
COc1cc(N(C(=O)Cc2cccs2)C(C(=O)NC2CCCCC2)c2cccc(OC)c2OC)ccc1-n1cnnn1 (stereo unspecified),–,–,26µM,–,12µM,–
COc1cc(OC)cc(C(=O)N2CCCC(c3nc(-c4ccc(C)o4)no3)C2)c1 (stereo unspecified),–,–,?,–,–,–
CCOC(=O)c1scc(-c2ccc(C)cc2)c1S(=O)(=O)N1CCN(c2ccccc2)CC1,·,–,8.2µM,–,13µM,·
O=[N+]([O-])c1cccc(/C=C2\CCc3cnn(C4CCS(=O)(=O)C4)c32)c1 (stereo unspecified),–,–,?,–,?,·
COc1ccc(C(C[N+](=O)[O-])c2c(-c3ccccc3)cc3ccccn23)cc1 (stereo unspecified),–,–,18.4µM,–,23.1µM,–
CCn1cc(/C=N\NC(=O)c2ccc3c(c2)c(C)c(C)n3Cc2ccccc2)c(C)n1,–,–,16.4µM,–,13µM,–
Cc1ccc(CN(Cc2ccco2)C(=O)COc2ccc(Cl)cc2Cl)cc1,·,?,18µM,–,?,·
COc1ccc2oc(=O)c(-c3nnc(N)s3)cc2c1,-84,–,–,–,–,–
SMILES,IL-1B inflam inh,TGFb inhibitor,DT40 TDP1 no CPT,HepG2 tox,DT40 TDP1 CPT,S-ASM inh
O=C(COC(=O)c1cc(S(=O)(=O)N2CCOCC2)ccc1Cl)c1ccc[nH]1,–,–,?,–,–,·
CCc1ccc(-c2[nH]c3c(c2-c2sc(C)c(C(=O)OC)c2O)c(=O)[nH]c(=O)n3C)cc1,·,–,5.8µM,–,7.31µM,·
CCOc1ccc(C(=O)CCN2CCCCCC2)cc1,?,?,2.9µM,11µM,3.7µM,–
COc1ccc(OC)c(-c2c3cc(O)c(=O)cc-3oc3cc(O)c(O)cc23)c1,–,?,?,–,?,–
Cc1nn(C)c(C)c1NC(=O)CSc1nc(C2CC2)nc2c1cnn2-c1ccccc1,–,–,?,–,?,–
O=C(NCCNc1ccnc2cc(Cl)ccc12)c1ccccc1F,–,–,4.11µM,–,6.51µM,–
O=C1CC[C@@H](CN(Cc2cccnc2)C2CCN(c3ccc(NC(=O)c4cnccn4)cc3)CC2)N1,·,·,–,·,–,·
CC(=O)N1CCc2cc(Br)cc(S(=O)(=O)CCC(=O)N3CCN(c4ccccn4)CC3)c21,–,–,–,–,–,–
CCCC(C)NC(=S)NC(=O)c1cc(S(=O)(=O)N2CCOCC2)ccc1C (stereo unspecified),–,–,13µM,–,21µM,–
Cc1cc(CNC(=O)COC(=O)c2ccc(Cl)c(N)c2)cc(C)c1O,–,–,–,–,–,–
CC(=O)c1ccc(NC(=O)C2CCN(S(=O)(=O)c3ccc4c(c3)CCCN4C(=O)C3CCC3)CC2)cc1,·,–,?,–,12µM,·
COc1ccc(COC(=O)C2CCN(S(=O)(=O)c3ccc(C)cc3)CC2)cc1,–,?,–,–,–,–
Cc1ncc2c(n1)-c1cc(F)ccc1SC2,–,–,–,–,–,–
COC(=O)[C@]12CCCCC=C1N(Cc1ccc(Cl)cc1Cl)C(=O)[C@H](CC(=O)NCC13CC4CC(CC(C4)C1)C3)C2,–,·,–,·,–,·

# Source: PubChem BioAssay (National Center for Advancing Translational Sciences (NCATS))
